# Experimental data: the supplement of paper PMC4840960
# Structures can show the parent of a compound that is named as a salt. ± gives the standard deviation of the averaged measurements.
# What was measured:
# [1] = system: E18 rat cortical neuron-glia co-culture; experiment: fiber score / MBP score (myelination specific beyond OL differentiation) (ratio); higher = more myelination-specific MBP alignment; settings: treatment time: 8 days (DIV5-DIV13)
# Summary of the method: (§1)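 Primary E18 rat cortical co-cultures (papain-dissociated, 20,000 cells/well on poly-d-lysine/laminin 96-well plates) received library compounds at 1 or 5 µM in myelination medium from DIV5 to DIV13. Cells were fixed in 4 % paraformaldehyde and immunostained for MBP and Olig2 with DAPI, and four 10X fields per well in duplicate wells were analysed. The read-out is fiber score (continuous MBP fiber length per Olig2+ nucleus) divided by MBP score (thresholded MBP area × intensity per Olig2+ nucleus).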
# [2] = system: E18 rat cortical neuron-glia co-culture; experiment: myelination (MBP fiber length per Olig2+ nucleus), % of 1 µM DAPT response (DMSO = 0) (% of DAPT); higher = more myelination, active = 50 or more; settings: treatment time: 8 days (DIV5-DIV13)
# Summary of the method: as §1, with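 “Myelination was continuous straight” for “The read-out is fiber score (continuous”, “nucleus, normalised to 0.1 % DMSO (0) and a 1 µM positive control (100).” for “nucleus) divided by MBP score (thresholded MBP area × intensity per Olig2+ nucleus).”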
SMILES,fiber score / MBP score ([1]; 1 µM),fiber score / MBP score ([1]; 5 µM),myelination ([2]; 1 µM),myelination ([2]; 5 µM)
CC(=O)Nc1ccc(CC(=O)O)cc1 [Actarit],0.756,0.778,-13.9 (inactive),-10.1 (inactive)
O=C1[C@H](CC[C@H](O)c2ccc(F)cc2)[C@@H](c2ccc(O)cc2)N1c1ccc(F)cc1 [Ezetimibe],0.641,0.648,-31.2 (inactive),-37.1 (inactive)
OCCOCCN1CCN(C(c2ccccc2)c2ccc(Cl)cc2)CC1 (stereo unspecified) [Hydroxyzine pamoate salt],0.154,0.28,-6.65 (inactive),-24.4 (inactive)
C[C@](N)(Cc1ccc(O)c(O)c1)C(=O)O [Methyldopa],1.28,0.884,22.3 (inactive),-8.85 (inactive)
CC(C)NCC(O)COc1ccc(CCOCC2CC2)cc1 (stereo unspecified) [Betaxolol],0.636,0.615,-12.6 (inactive),-10.5 (inactive)
CCCCC(=O)N(Cc1ccc(-c2ccccc2-c2nnn[nH]2)cc1)[C@H](C(=O)O)C(C)C [Valsartan],0.885,0.655,-7.17 (inactive),-17.4 (inactive)
NC[C@H](O)c1ccc(O)c(O)c1 [Norepinephrine],0.663,0.756,-41.6 (inactive),-38.4 (inactive)
CN1CCc2cc(Cl)c(O)cc2C(c2ccccc2)C1 (stereo unspecified),0.959,0.975,-8.8 (inactive),-9.82 (inactive)
CCc1c(C)[nH]c2c1C(=O)C(CN1CCOCC1)CC2 (stereo unspecified) [Molindone],0.619,0.498,-21 (inactive),-25.8 (inactive)
Cc1ccc(NC(=O)c2ccc(CN3CCN(C)CC3)cc2)cc1Nc1nccc(-c2cccnc2)n1 [Imatinib mesylate],0.424,0.773,-5.16 (inactive),37.1 (inactive)
O=C1C(CC[S+]([O-])c2ccccc2)C(=O)N(c2ccccc2)N1c1ccccc1 (stereo unspecified) [Sulfinpyrazone],1.18,0.857,-0.801 (inactive),-7.44 (inactive)
Nc1nc(N)c2nc(-c3ccccc3)c(N)nc2n1 [Triamterene],1.39,1.62,68.5,461 (active)
CCc1cccc2c3c([nH]c12)C(CC)(CC(=O)O)OCC3 (stereo unspecified) [Etodolac],0.706,1.38,-10.5 (inactive),16.1 (inactive)
O=c1[nH]c(=O)n([C@H]2C[C@H](O)[C@@H](CO)O2)cc1F [Floxuridine],1.49,1.71,286,367 (active)
COC(=O)CCc1ccc(OCC(O)CNC(C)C)cc1 (stereo unspecified) [Esmolol],1.07,0.988,2.16 (inactive),-0.768 (inactive)
CN(C)c1ccc(O)c2c1C[C@H]1C[C@H]3[C@H](N(C)C)C(O)=C(C(N)=O)C(=O)[C@@]3(O)C(O)=C1C2=O [Minocycline],0.788,0.583,-6.54 (inactive),-5.86 (inactive)
Clc1ccc2c(c1)C(N1CCNCC1)=Nc1ccccc1O2 [Amoxapine],1.09,0.185,0.685 (inactive),-23.6 (inactive)
CCCC(=O)Nc1ccc(OCC(O)CNC(C)C)c(C(C)=O)c1 (stereo unspecified) [Acebutolol],0.757,0.796,-40.3 (inactive),-32.5 (inactive)
CC(C)(C)NCC(O)c1ccc(O)c(CO)c1 (stereo unspecified) [Albuterol],0.654,0.789,-29.6 (inactive),-17.3 (inactive)
CC1(C)O[C@@H]2[C@@H](CO[C@@]3(COS(N)(=O)=O)OC(C)(C)O[C@@H]23)O1 [Topiramate],0.669,0.896,-20.2 (inactive),-11.6 (inactive)

SMILES,fiber score / MBP score ([1]; 1 µM),fiber score / MBP score ([1]; 5 µM),myelination ([2]; 1 µM),myelination ([2]; 5 µM)
CC1(C)S[C@@H]2[C@H](NC(=O)COc3ccccc3)C(=O)N2[C@H]1C(=O)O [Penicillin V],0.881,0.734,-3.1 (inactive),-3.83 (inactive)
C[C@H](CCC(=O)O)[C@H]1CC[C@H]2[C@@H]3[C@H](O)C[C@@H]4C[C@H](O)CC[C@]4(C)[C@H]3CC[C@]12C [Chenodeoxycholic Acid],0.861,0.787,-8.08 (inactive),-12 (inactive)
Cc1cccc(Nc2ccncc2S(=O)(=O)NC(=O)NC(C)C)c1 [Torsemide],0.837,0.949,-11.6 (inactive),-4.35 (inactive)
O=C(O[C@@H]1Cc2c(O)cc(O)cc2O[C@@H]1c1cc(O)c(O)c(O)c1)c1cc(O)c(O)c(O)c1 [Epigallocatechin gallate],0.732,1.01,-23.8 (inactive),-10.9 (inactive)
CCCNCC(O)COc1ccccc1C(=O)CCc1ccccc1 (stereo unspecified) [Propafenone],0.873,0.376,-1.52 (inactive),-22.4 (inactive)
CCOC(=O)[C@H](CCc1ccccc1)N[C@@H](C)C(=O)N1[C@H](C(=O)O)C[C@@H]2CCC[C@@H]21 [Ramipril],0.635 ± 0.29,0.628 ± 0.47,-11.2 (inactive),-8.93 (inactive)
C[C@H]1C[C@H]2[C@@H]3CCC4=CC(=O)C=C[C@]4(C)[C@@]3(F)[C@@H](O)C[C@]2(C)[C@@]1(O)C(=O)CCl [Clobetasol],0.961,0.686,7.06 (inactive),-9.01 (inactive)
C#C[C@]1(O)CC[C@H]2[C@@H]3CCC4=Cc5oncc5C[C@]4(C)[C@H]3CC[C@@]21C [Danazol],0.577,0.557,-20.4 (inactive),-24.3 (inactive)
CN(CCO)CC(O)Cn1cnc2c1c(=O)n(C)c(=O)n2C (stereo unspecified) [Jupal],0.827,0.635,-7.05 (inactive),-10.5 (inactive)
NS(=O)(=O)c1cc2c(cc1C(F)(F)F)NC(Cc1ccccc1)NS2(=O)=O (stereo unspecified) [Bendroflumethiazide],0.474,0.559,-24.6 (inactive),-27.7 (inactive)
COC1=CC(=O)C[C@@H](C)[C@]12Oc1c(Cl)c(OC)cc(OC)c1C2=O [Griseofulvin],0.759,0.92,-17.8 (inactive),21.8 (inactive)
CCOC(=O)CCC(=O)O[C@H]1[C@H](O[C@@H]2[C@@H](C)[C@H](O[C@H]3C[C@@](C)(OC)[C@@H](O)[C@H](C)O3)[C@@H](C)C(=O)O[C@H](CC)[C@@](C)(O)[C@H](O)[C@@H](C)C(=O)[C@H](C)C[C@@]2(C)O)O[C@H](C)C[C@@H]1N(C)C [Erythromycin Ethylsuccinate],0.639,0.642,-18 (inactive),-16.3 (inactive)
Fc1ccc([C@@H]2CCNC[C@H]2COc2ccc3c(c2)OCO3)cc1 [Paroxetine],0.8051 ± 0.003,1.08 ± 0.16,-13.8 (inactive),3.71 (inactive)
C[C@]12CCC(=O)C=C1CC[C@@H]1[C@@H]2[C@@H](O)C[C@@]2(C)[C@H]1CC[C@]2(O)C(=O)COC(=O)CCC(=O)O [Cortisol succinate],0.943,1.41,0.996 (inactive),17.9 (inactive)
CCCSc1ccc2[nH]c(NC(=O)OC)nc2c1 [Albendazole],0.797,0.0787,112,-37.4 (inactive)
CCc1nc(N)nc(N)c1-c1ccc(Cl)cc1 [Pyrimethamine],1.86,2.19,398 (active),655 (active)
CCN(CC)CC(=O)Nc1c(C)cccc1C [Lidocaine],0.745,0.698,-26.3 (inactive),-24.5 (inactive)
C[n+]1ccccc1C=NO [Pralidoxime],0.884,1.12,-7.49 (inactive),1.41 (inactive)
Cc1nc2n(c(=O)c1CCN1CCC(c3noc4cc(F)ccc34)CC1)CCCC2 [Risperidone],0.936,0.565,-7.71 (inactive),-15.1 (inactive)
